Cav3 T inh: blocks human Cav3.2 T-type calcium channel; Cav3.2-expressing cells, Fluo-4 calcium fluorescence FDSS; active compounds read low; B-score at 10 µM; 4% of 100,000 active;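 active means single-dose well whose peak fluorescence ratio is a statistical outlier from its plate by either plate-standardised score or position-corrected B-score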
PostGolgi yeast: growth inhibition of a yeast mutant, post-Golgi transport screen; post-Golgi transport phenotypic cell assay; inhibition, % at 10 µM; 0.9% of 98,000 active;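 further: yeast cells grown in 1536-well plates; yeast grown about 18 h at 30C before absorbance read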
Smad3 FoxH1 inh: inhibitors of human Smad3 transcription factor binding; inhibition, % at 25 µM; 0.29% of 88,000 active; TR-FRET Smad3/Dy647-FoxH1 peptide binding, europium anti-His; P84022;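 active means compounds that reduce the energy-transfer binding signal between the protein and its labelled peptide by more than half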;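 further: 0% = Smad3 plus labelled peptide maximal FRET and 100% = peptide-only background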
PostGolgi ctrl: growth of the yeast control strain, post-Golgi counter-screen | efflux-deficient yeast background strain, growth absorbance A615, 16 h | inhibition, % at 10 µM | 5% of 98,000 active | AID 738
hDAT+cocaine: changed human dopamine transporter uptake under cocaine IC80; AID 449768; 1.3% of 110,000 active; Q01959; B-score at 10 µM; LLC-PK1 hDAT cells, [14C]-dopamine uptake with cocaine IC80; actives deviate in either direction;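 active means Z score or B-score, a plate-position-corrected score, falls beyond the plate's 99.7% confidence bounds, in either direction; inactive means both scores lie inside the 99.7% bounds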;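 further: scored against the spread of the other compound wells on the same plate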
TNAP act mid DEA: activates human TNAP at intermediate phosphate acceptor concentration; purified TNAP, CDP-star luminescence, 100 mM DEA, 30 min; active compounds read high; scale: 0 levamisole-inhibited, 1 vehicle-only enzyme; 64,000 tested, under 10 active; activation factor at 20 µM; P05186;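 active means activation factor of at least 2 at 20 µM, relative to controls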
Target sequence (P05186 whole entry, looked up): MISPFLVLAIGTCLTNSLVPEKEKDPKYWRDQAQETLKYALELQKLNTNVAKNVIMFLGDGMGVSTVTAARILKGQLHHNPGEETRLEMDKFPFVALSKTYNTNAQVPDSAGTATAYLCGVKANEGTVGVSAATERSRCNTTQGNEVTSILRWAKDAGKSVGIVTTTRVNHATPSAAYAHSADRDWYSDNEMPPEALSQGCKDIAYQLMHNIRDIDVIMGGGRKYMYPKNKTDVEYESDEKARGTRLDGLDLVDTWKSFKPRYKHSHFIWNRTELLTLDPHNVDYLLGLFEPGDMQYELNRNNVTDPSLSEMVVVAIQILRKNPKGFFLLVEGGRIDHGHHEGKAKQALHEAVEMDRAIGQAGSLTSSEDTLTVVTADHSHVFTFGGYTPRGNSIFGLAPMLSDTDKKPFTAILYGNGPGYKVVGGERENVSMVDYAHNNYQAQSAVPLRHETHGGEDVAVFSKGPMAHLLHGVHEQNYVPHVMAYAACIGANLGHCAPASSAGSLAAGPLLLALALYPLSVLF
* hit, by the source's call. This is a sample that favours compounds with a hit; in the whole collection about 8.7% have one here. Unless noted, no stated cut-off is given here; in the data, active means inhibition above about 30%; inactive means the rest.

`COc1ccc(Nc2nc(N)nc(CN3CCC(Cc4ccccc4)CC3)n2)cc1` gave Cav3 T inh -2.9, PostGolgi yeast 0, Smad3 FoxH1 inh 1, PostGolgi ctrl 9, hDAT+cocaine 0.22 and TNAP act mid DEA 1.
`CCCn1c2ccc(/C(C)=N\O)cc2c2cc(/C(C)=N/O)ccc21` gave Cav3 T inh 0.22, PostGolgi yeast -2, Smad3 FoxH1 inh 9, PostGolgi ctrl 7 and hDAT+cocaine -0.069.
Screening O=C(CN1CCC(C(O)(c2ccccc2)c2ccccc2)CC1)Nc1ccccc1 returned Cav3 T inh -2.4*, PostGolgi yeast 15, PostGolgi ctrl -3 and hDAT+cocaine 0.6.
Screening C[C@]12CCC(=O)C=C1CC[C@@H]1[C@@H]2C(=O)C[C@@]2(C)[C@H]1CC[C@]2(O)C(=O)CO returned Smad3 FoxH1 inh 10, hDAT+cocaine -0.64 and TNAP act mid DEA 0.9.
For O=C(Nc1sc2c(c1C(=O)O)CCCC2)c1cccs1 the results were Cav3 T inh -0.24, PostGolgi yeast -2, Smad3 FoxH1 inh 3, PostGolgi ctrl 5, hDAT+cocaine 1.4 and TNAP act mid DEA 0.9.
For Cc1ccccc1Cn1nc(C)c(NC(=O)c2sc3ccccc3c2Cl)c1C the results were Cav3 T inh -6.8*, PostGolgi yeast 2, PostGolgi ctrl 33* and hDAT+cocaine -0.83.
`CCOC(=O)c1sc(NC(=S)NC(=O)CC(C)C)cc1C` gave Cav3 T inh -0.012, PostGolgi yeast -6, PostGolgi ctrl 26 and hDAT+cocaine 0.025.
Oc1cc(O)c2c(c1)O[C@H](c1ccc(O)c(O)c1)[C@@H](O)C2 was read as Cav3 T inh 0.12 and hDAT+cocaine -0.75.
CC(C)c1ccc(/C=C2/C=C(c3ccc4ccccc4c3)OC2=O)cc1 was read as Smad3 FoxH1 inh -9.
O=C1CC(c2ccc3c(c2)OCO3)c2cc3c(cc2N1)OCCO3 (configuration not stated) was read as Cav3 T inh -1.3, PostGolgi yeast 8, Smad3 FoxH1 inh -1, PostGolgi ctrl 9, hDAT+cocaine -2.8* and TNAP act mid DEA 1.1.
Screening CCCCCC(=O)Nc1cccc(C2=NOC3(C2)C[C@H](C(N)=O)N(C(=O)CCCCC)C3)c1 (some centres not stated) returned Cav3 T inh -0.013.
O=C(NCCN1CCCC1)c1ccc2c(=O)n(CCc3ccccc3)c(=O)[nH]c2c1 was read as Cav3 T inh 0.47, PostGolgi yeast -1, Smad3 FoxH1 inh -12, PostGolgi ctrl 6, hDAT+cocaine -8.2* and TNAP act mid DEA 0.9.
Screening CCOc1ccc(S(=O)(=O)Nc2ccc(Cl)cn2)c(C)c1C returned Cav3 T inh -0.26, PostGolgi yeast -14, Smad3 FoxH1 inh 3, PostGolgi ctrl -3, hDAT+cocaine 0.69 and TNAP act mid DEA 0.8.
`COc1ccc(-c2n[nH]c(C)c2-c2ccc(Cl)cc2)c(O)c1` gave Cav3 T inh -1.4, PostGolgi yeast 13, Smad3 FoxH1 inh -4, PostGolgi ctrl 77* and hDAT+cocaine 0.26.
For CCOc1cc(C)c(S(=O)(=O)Nc2ccc(Cl)cn2)cc1C the results were Cav3 T inh -0.084, PostGolgi yeast 1, Smad3 FoxH1 inh 2, PostGolgi ctrl 58*, hDAT+cocaine -0.071 and TNAP act mid DEA 1.
Screening Cc1cc(C)nc(-n2nc(C)cc2NC(=O)CNC(C)c2ccccc2)n1 (configuration not stated) returned Cav3 T inh 0.69, PostGolgi yeast 8, PostGolgi ctrl 34* and hDAT+cocaine 0.0058.
N#CC1=C(N)OC(c2ccccc2)=C(C#N)C1c1ccc2c(c1)OCO2 (configuration not stated) was read as Cav3 T inh 0.9, PostGolgi yeast 104*, Smad3 FoxH1 inh 3, PostGolgi ctrl 98*, hDAT+cocaine -0.33 and TNAP act mid DEA 0.9.
For COCCNC(=S)NC1CC2CCCC(C1)N2Cc1ccco1 (configuration not stated) the results were Cav3 T inh -0.83, PostGolgi yeast -3, PostGolgi ctrl -11 and hDAT+cocaine -0.34.
Screening O=C(COC(=O)c1cccnc1Cl)c1ccccc1 returned Cav3 T inh 0.73, Smad3 FoxH1 inh -3, PostGolgi ctrl 32* and hDAT+cocaine -1.6.
`CCC(N1CCOC1=O)S(=O)(=O)c1ccc(C)cc1` (configuration not stated) gave Cav3 T inh 1, PostGolgi yeast 2, Smad3 FoxH1 inh 0, PostGolgi ctrl 1 and hDAT+cocaine -1.3.
For COC(=O)C1=CN(CC2CCCO2)C=C(C(=O)OC)C1c1ccccc1C(F)(F)F (configuration not stated) the results were Cav3 T inh 1, PostGolgi yeast -5, Smad3 FoxH1 inh 6, PostGolgi ctrl 11 and hDAT+cocaine -0.87.
`N#Cc1c(NC(=O)c2cccnc2)sc2c1CCC2` gave Cav3 T inh -0.17, PostGolgi yeast -13, Smad3 FoxH1 inh 0, PostGolgi ctrl 8 and hDAT+cocaine -1.2.
CC1CC(C)CN(C(=O)c2ccc3c(=O)n(Cc4ccc5c(c4)OCO5)c(=S)[nH]c3c2)C1 (configuration not stated) was read as Cav3 T inh -4.5, PostGolgi yeast -3, Smad3 FoxH1 inh 5, PostGolgi ctrl 36* and hDAT+cocaine 0.47.
For CCCc1nc2ccccc2[nH]1 the results were Cav3 T inh 0.58, PostGolgi yeast 0, Smad3 FoxH1 inh 18, PostGolgi ctrl -2 and hDAT+cocaine 0.36.
For Cc1noc(/C=C/c2ccco2)c1S(=O)(=O)N1CCC(C(=O)N2CCc3ccccc3C2)CC1 the results were PostGolgi yeast 1, Smad3 FoxH1 inh 2, PostGolgi ctrl 39* and TNAP act mid DEA 0.9.
Cc1ccc(NC(=O)c2cc(NC(=O)CCC(=O)O)ccc2N2CCCCC2)cc1 was read as PostGolgi yeast -5, Smad3 FoxH1 inh -2, PostGolgi ctrl 2 and hDAT+cocaine 0.44.
Screening Cc1nc(NCCCN2CCOCC2)c2oc3ccccc3c2n1 returned Cav3 T inh 1.1, PostGolgi yeast 7, Smad3 FoxH1 inh -4, PostGolgi ctrl 10, hDAT+cocaine 0.26 and TNAP act mid DEA 0.9.
Screening Cc1cccc2cc(CN(Cc3ccco3)C(=O)N3CCCC3)c(=O)[nH]c12 returned Smad3 FoxH1 inh 5 and TNAP act mid DEA 0.9.
COc1ccc(-c2noc(CCC(=O)N3CCN(c4cc(C)ccc4C)CC3)n2)cc1 was read as Cav3 T inh -6.9*, PostGolgi yeast -3, Smad3 FoxH1 inh -5, PostGolgi ctrl 6, hDAT+cocaine 0.33 and TNAP act mid DEA 0.9.
Cc1cccc2cc(C#N)c(NCCCn3ccnc3)nc12 was read as Cav3 T inh 0.43, PostGolgi yeast 40*, Smad3 FoxH1 inh 1, PostGolgi ctrl 9, hDAT+cocaine -0.093 and TNAP act mid DEA 1.
`Cc1ccc(C(=O)N2CCN(Cc3ccc4c(c3)OCO4)CC2)o1` gave Cav3 T inh -0.41, PostGolgi yeast 19, Smad3 FoxH1 inh -3, PostGolgi ctrl -2 and hDAT+cocaine -0.74.

Assay outcomes (PubChem BioAssay)
